Source: PubChem BioAssay (NCATS)
Records with an inconclusive call do not appear. Activity calls are given as the source filed them. The call rests on the fitted dose curve; in most records, active means well fitted curve in the direction sought with a large enough effect; inconclusive means small, poorly fitted or top-dose-only effect, or another doubt; inactive means no such curve, though single readings can be large; an effect the other way counts as inactive or inconclusive.

Columns and labels:
[1] = DH5-alpha competent E. coli microbial cell viability qHTS against the NCATS CANVASS Library (AID 1347377)
How it was run: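 DH5-alpha E. coli suspension was exposed to an 11-point compound series overnight at 37 °C. Viable cells quantified by ATP luminescence (BacTiter-Glo) after 20 min at room temperature.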

[2] = qHTS for H2AX Agonists against the NCATS CANVASS Library (AID 1347378);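 further: phospho-H2AX S139 level in CHO-K1 lysates by TR-FRET emission ratio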
How it was run: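 Following overnight seeding, CHO-K1 cells are incubated with a concentration series of compound for 3 hr at 37C (final DMSO 0.76%). Cells are then lysed, detection antibodies added, and emission ratio 665/620 nm recorded after 24 hr at room temperature.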

[3] = qHTS for Inflammasome Signaling Inhibitors: IL-1-beta AlphaLISA screen against the NCATS CANVASS Library (AID 1347379); conditions: outcome: dose series up to 57.5 µM;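 further: human THP-1 cells primed with LPS then triggered with ATP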
Description: Natural products and their derivatives continue to be wellsprings of nascent therapeutic potential. However, many laboratories have limited resources for biological evaluation, leaving their previously isolated or synthesized compounds largely or completely untested. To address this issue, the Canvass library of natural products was assembled (https://tripod.nih.gov/canvass), in collaboration with academic and industry researchers, for quantitative high-throughput screening (qHTS) across a diverse set of cell-based and biochemical assays. […] The library was formatted into 1536-well plates and evaluated in 50 qHTS (in an 11-pnt concentration series) bioassays with broad scope of disease-relevant mechanisms. The resulting data set from 50 different assays was then systematically analyzed to identify overall trends and specific natural products with interesting biological activities. […]
IL-1-beta qHTS protocol: Three microliters containing 3000 THP-1 cells were dispensed into the wells of solid, white, tissue culture treated Greiner 1,536-well plates. […] The AlphaLISA signal was read by a PerkinElmer EnVision plate reader with an ultrasensitive luminescence detector and 1536 Plate HTS AlphaScreen aperture (excitation of 680nm and emission of 615nm).

[4] = qHTS for Antimalaria activity screened against the NCATS CANVASS Library (AID 1347380);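 further: Plasmodium falciparum strain Dd2 asexual parasites grown in red blood cells; series mostly up to about 29 µM; nearly all actives have a fitted effect of over 40% in size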
Description: Natural products and their derivatives continue to be wellsprings of nascent therapeutic potential. However, many laboratories have limited resources for biological evaluation, leaving their previously isolated or synthesized compounds largely or completely untested. To address this issue, the Canvass library of natural products was assembled (https://tripod.nih.gov/canvass), in collaboration with academic and industry researchers, for quantitative high-throughput screening (qHTS) across a diverse set of cell-based and biochemical assays. […] The library was formatted into 1536-well plates and evaluated in 50 qHTS (in an 11-pnt concentration series) bioassays with broad scope of disease-relevant mechanisms. The resulting data set from 50 different assays was then systematically analyzed to identify overall trends and specific natural products with interesting biological activities. […] The proliferation assay assesses the ability of compounds to inhibit the proliferation and/or have cytotoxic effects (72 hr) against the asexual erythrocytic growth of Plasmodium falciparum Dd2, as determined by a SYBRGreen fluorescence assay. […]
Malaria-screen protocol: Assay adopted from Plouffe et al. 2008 PNAS 105: 9059; PMID: 18579783. […] The fluorescence signal was read using the EnVision (PerkinElmer) plate reader (bottom read) using a 485/14 nm excitation and 535/25 nm emission filters.

[5] = Inflammasome Signaling qHTS Counterscreen: IL-1-beta AlphaLISA counterscreen against the NCATS CANVASS Library (AID 1347381);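 further: cell-free check with purified IL-1β in medium and no THP-1 cells; series mostly up to about 57 µM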
How it was run: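 Cell-free interference check: compounds added to medium spiked with 4 pg purified IL-1β. Anti-IL-1β acceptor beads (6 ug/mL) with 0.6 nM biotinylated antibody added for 1 h at RT, then streptavidin donor beads (24 ug/mL) for 30 min in the dark. AlphaLISA read at 680/615 nm.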

[6] = Cytotoxicity qHTS for assessment of Hepg2 cells membrane integrity screened against the NCATS CANVASS Library (AID 1347387)
How it was run: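 HepG2 cells (2000/well) attached overnight, then exposed 5 hr at 37C to compounds in an 11-point series (0.59 nM - 46 uM final). LDH release from damaged membranes read fluorometrically (CytoTox-ONE; 560/590 nm) after 10 min at room temperature.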

[7] = qHTS for Activators of p53 Stress Response Pathway screened against the NCATS CANVASS Library (AID 1347388)
How it was run: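 Beta-lactamase reporter driven by p53 response elements in HCT-116 cells, read as the 460 nm/530 nm emission ratio after CCF4 loading, following 16 h of exposure to an 11-point series. Cell viability was measured in the same wells by CellTiter-Glo luminescence.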

[8] = Secretion counterscreen for inhibitors of the SERCaMP assay screened against the NCATS CANVASS Library (AID 1347390);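 further: light from luciferase secreted into medium read as a measure of general secretion; series mostly up to about 77 µM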
How it was run: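 Counterscreen identifying compounds that disrupt secretion, using SH-SY5Y cells with a constitutively secreted Gaussia luciferase reporter. A 20 h compound exposure (top 77 uM) precedes luminescent detection with coelenterazine.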

[9] = qHTS for activators of Nrf2/ARE signaling pathway screened against the NCATS CANVASS Library (AID 1347391); further: nearly all actives have a fitted effect of over 60% in size
How it was run: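 ARE-bla HepG2 beta-lactamase reporter cells exposed to compounds for 16 h at 37C; CCF4 substrate 2 h, fluorescence at ex 405 nm, em 460/530 nm. Viability by CellTiter-Glo luminescence.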

[10] = qHTS assay for small molecule disruptors of mitochondrial membrane potential screened against the NCATS CANVASS Library (AID 1347389); further: series mostly up to about 46 µM; nearly all actives have a fitted effect of over 60% in size
How it was run: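 HepG2 cells (2,000/well) plated overnight, then exposed to compounds in 11-point qHTS series for 1 h at 37C before 30 min Mito-MPS dye; depolarization read as fall in red aggregate (590 nm) to green monomer (535 nm) fluorescence.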

Measured: outcome

CC1=C2C(=O)O[C@@H](c3ccoc3)[C@]2(C)CCC1
inactive: [1] | [2] | [3] | [4] | [5] | [6] | [7] | [8] | [9]

C/C=C/C=C/C(CC(=O)O)Nc1ccc(C=O)cc1 (stereo not drawn)
inactive: [1] | [2] | [3] | [5] | [6] | [7] | [10] | [8] | [9]
